# Measured values as given in publication PMC11062922 (Nature Chemical Biology, 2023).
# Where two headings read alike, the source gives them in different places.
# Tests used:
# Set-up in all cases: species or system human, MV4-11 + K-562 + COLO205 + SK-N-BE2 + OVCAR-8
# JAK2 = conditions: read-out: apparent Kd, n = 1
# GSK3A = conditions: read-out: apparent Kd, n = 1
# GSK3B = conditions: read-out: apparent Kd, n = 1
# PRKCA = conditions: read-out: apparent Kd, compound concentrations: 100 nM and 1000 nM (sheet 'Samples'), n = 1
# PRKCB = conditions: read-out: apparent Kd, compound concentrations: 100 nM and 1000 nM (sheet 'Samples'), n = 1
# PRKCD = conditions: read-out: apparent Kd, compound concentrations: 100 nM and 1000 nM (sheet 'Samples'), n = 1
# PRKCI = conditions: read-out: apparent Kd; compound concentrations: 100 nM and 1000 nM (sheet 'Samples'), CATDS: 6.3639374568516094E-2; n = 1
# PRKCQ = conditions: read-out: apparent Kd, compound concentrations: 100 nM and 1000 nM (sheet 'Samples'), n = 1
# RPS6KA6 = conditions: read-out: apparent Kd, compound concentrations: 100 nM and 1000 nM (sheet 'Samples'), n = 1
# RPS6KB1 = conditions: read-out: apparent Kd; compound concentrations: 100 nM and 1000 nM (sheet 'Samples'), CATDS: 7.7658945876463797E-2; n = 1
# HSP90B1 = conditions: read-out: apparent Kd, n = 1
# PIK3CA = conditions: read-out: apparent Kd; compound concentrations: 100 nM and 1000 nM (sheet 'Samples'), CATDS: 0.37756355389393098; n = 1
# PIK3CD = conditions: read-out: apparent Kd; compound concentrations: 100 nM and 1000 nM (sheet 'Samples'), CATDS: 0.43898083182903402; n = 1
# PIM2 = conditions: read-out: apparent Kd; compound concentrations: 100 nM and 1000 nM (sheet 'Samples'), CATDS: 0.17072245355379401; n = 1
# HSPE1 = conditions: read-out: apparent Kd; compound concentrations: 100 nM and 1000 nM (sheet 'Samples'), CATDS: 0.26304172030338102; n = 1
# PGK1 = conditions: read-out: apparent Kd; compound concentrations: 100 nM and 1000 nM (sheet 'Samples'), CATDS: 0.76516694172770505; n = 1
# PKM = conditions: read-out: apparent Kd; compound concentrations: 100 nM and 1000 nM (sheet 'Samples'), CATDS: 0.19798813046119201; n = 1
# RAN = conditions: read-out: apparent Kd; compound concentrations: 100 nM and 1000 nM (sheet 'Samples'), CATDS: 0.17121500690258801; n = 1
# IARS = conditions: read-out: apparent Kd; compound concentrations: 100 nM and 1000 nM (sheet 'Samples'), CATDS: 0.48101189655770898; n = 1
# RIOK2 = conditions: read-out: apparent Kd; compound concentrations: 100 nM and 1000 nM (sheet 'Samples'), CATDS: 0.52054883723006395; n = 1
# MERTK = conditions: read-out: apparent Kd; compound concentrations:100 nM and 1000 nM (sheet 'Samples'); n = 1
# ICK = conditions: read-out: apparent Kd; compound concentrations: 100 nM and 1000 nM (sheet 'Samples'), CATDS: 0.23248137577465; n = 1
# PIK3CB = conditions: read-out: apparent Kd; compound concentrations:100 nM and 1000 nM (sheet 'Samples'); n = 1
# [1] = compound concentrations: 100 nM and 1000 nM (sheet 'Samples'), CATDS: 1
# [2] = compound concentrations:100 nM and 1000 nM (sheet 'Samples')
smiles,measurement,setting,value
COC(=O)Nc1nc2ccc(S(=O)(=O)c3ccc(NC(=O)Nc4cc(C(F)(F)F)ccc4F)cc3)cc2[nH]1.Cl [GW680908A],potency estimated from few doses,JAK2; [1],356 nM
O=C(Nc1n[nH]c2nc(-c3cccs3)c(Br)cc12)C1CC1 [SB-735297],potency estimated from few doses,GSK3A; [2],1290 nM
Cl.Cn1cc(C2=C(c3c4n(c5ccccc35)CCC(CN)C4)C(=O)NC2=O)c2ccccc21 (stereo not drawn) [RO0318425-001],potency estimated from few doses,"GSK3A; compound concentrations: 100 nM and 1000 nM (sheet 'Samples'), CATDS: 7.9505519232768704E-2",383 nM
same,potency estimated from few doses,"GSK3B; compound concentrations: 100 nM and 1000 nM (sheet 'Samples'), CATDS: 0.10826194795631",122 nM
same,potency estimated from few doses,PRKCA; CATDS: 0.4123063070702,8.81 nM
same,potency estimated from few doses,PRKCB; CATDS: 0.195628585726322,30 nM
same,potency estimated from few doses,PRKCD; CATDS: 0.18341156503501599,34.1 nM
same,potency estimated from few doses,PRKCI,1630 nM
same,potency estimated from few doses,PRKCQ; CATDS: 0.13479681678754199,67.5 nM
same,potency estimated from few doses,RPS6KA6; CATDS: 9.8162959720225998E-2,167 nM
same,potency estimated from few doses,RPS6KB1,429 nM
O=C(Nc1n[nH]c2nc(-c3ccco3)c(Br)cc12)C1CCN(Cc2ccccc2)C1.O=C(O)[C@H](O)[C@@H](O)C(=O)O (stereo not drawn) [SB-742034-AC],potency estimated from few doses,GSK3A; [2],410 nM
COc1ccc(Nc2nccc(N3CCC(NC(=O)c4cc5ccccc5s4)C3)n2)cc1 (stereo not drawn) [GSK1379738A],potency estimated from few doses,"HSP90B1; compound concentrations: 100 nM and 1000 nM (sheet 'Samples'), CATDS: 0.19171870490815801",1350 nM
same,potency estimated from few doses,PIK3CA,248 nM
same,potency estimated from few doses,PIK3CD,190 nM
same,potency estimated from few doses,PIM2,2150 nM
Cn1cc(C2=C(c3cn(C)c4ccccc34)C(=O)NC2=O)c2ccccc21 [RO0317208-000],potency estimated from few doses,HSPE1,475 nM
same,potency estimated from few doses,PGK1,47 nM
same,potency estimated from few doses,PKM,1120 nM
same,potency estimated from few doses,RAN,1970 nM
CS(=O)(=O)CCNCc1ccc(-c2ccc3ncnc(Nc4ccc(OCc5ccccc5)c(C(F)(F)F)c4)c3c2)o1.Cl [GW574782A],potency estimated from few doses,IARS,1950 nM
same,potency estimated from few doses,RIOK2,1670 nM
Cc1nnc(-c2ccc3occ(-c4ccc(S(C)=O)cc4)c3c2)[nH]1 (stereo not drawn) [TPKI-85],potency estimated from few doses,GSK3A; [2],339 nM
same,potency estimated from few doses,"GSK3B; compound concentrations: 100 nM and 1000 nM (sheet 'Samples'), CATDS: 0.41063798470662799",861 nM
C[C@@H]1CCCCN1c1cc(-c2ccc3c(N)n[nH]c3c2)nc(N)n1 [GSK2258759A],potency estimated from few doses,HSP90B1; [2],968 nM
O=C(Nc1cccnc1)c1cc(-c2ccnc(F)c2)ccc1OCc1ccccc1 [GSK2578215],potency estimated from few doses,JAK2; [2],322 nM
O=C(Nc1ccccc1F)NC1CCN(c2ccnc(Nc3ccc(F)cc3)n2)C1 (stereo not drawn) [GSK1379722A],potency estimated from few doses,HSP90B1; [1],875 nM
O=C(Nc1n[nH]c2nc(-c3cccs3)c(Br)cc12)C1CCCC1 [SB-743341],potency estimated from few doses,GSK3A; [2],529 nM
same,potency estimated from few doses,GSK3B; [2],1070 nM
same,potency estimated from few doses,MERTK,1720 nM
COc1cccc2c1c(C1=C(c3cn(C)c4ccccc34)C(=O)NC1=O)cn2C [RO0317494-000],potency estimated from few doses,"GSK3A; compound concentrations: 100 nM and 1000 nM (sheet 'Samples'), CATDS: 0.489076637072761",149 nM
same,potency estimated from few doses,"GSK3B; compound concentrations: 100 nM and 1000 nM (sheet 'Samples'), CATDS: 0.37680240996491099",241 nM
same,potency estimated from few doses,ICK,912 nM
[2H]C([2H])(c1cccc(C(F)(F)F)c1C)n1ccn2c(=O)cc(N3CCOCC3)nc12 [GSK2289044B],potency estimated from few doses,HSP90B1; [2],112 nM
same,potency estimated from few doses,PIK3CB,16 nM
Cn1cc(C2=C(c3cn(CCCCCN)c4ccccc34)C(=O)NC2=O)c2ccccc21 [RO0317843-000],potency estimated from few doses,"GSK3A; compound concentrations: 100 nM and 1000 nM (sheet 'Samples'), CATDS: 0.120915323717963",500 nM
same,potency estimated from few doses,"GSK3B; compound concentrations: 100 nM and 1000 nM (sheet 'Samples'), CATDS: 0.12552661641342699",455 nM
same,potency estimated from few doses,PRKCA; CATDS: 0.213712947404604,159 nM
same,potency estimated from few doses,PRKCB; CATDS: 0.109320974178185,666 nM
same,potency estimated from few doses,PRKCD; CATDS: 0.13254198888423899,398 nM
same,potency estimated from few doses,PRKCQ; CATDS: 0.26439518938370499,114 nM
same,potency estimated from few doses,RPS6KA6; CATDS: 0.131410075991204,407 nM
